D2 ag-1 = human D2 receptor agonism in beta-arrestin assay | P14416 | DiscoveRx PathHunter D2 beta-arrestin, luminescence, 90 min; 100% = 57 uM dopamine signal | activation, % (test concentration not listed) | 360,000 compounds, 0.084% hits | AID 624465; in the data active = activation above about 40%
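DiscoveRx PathHunter D2 beta-arrestin cells (2,100/well) attached overnight, then compound-stimulated 90 min at 37 C in HBSS/10 mM HEPES/0.1% Tween-20 buffer; beta-galactosidase complementation read by luminescence after 1 h at ambient temperature. Dopamine 57 uM final (EC100) as control.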
D2 PAM-1 = human D2 receptor positive allosteric modulation; potentiation, % (test concentration not listed); 360,000 compounds, 0.23% hits; AID 624464; P14416; DiscoveRx D2 beta-arrestin cells, luminescence, 90 min; 100% = 57 uM dopamine signal; in the data active = potentiation above about 50%
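D2 cells co-treated with compound plus 50 nM dopamine (EC20) for 90 min at 37 deg C to detect potentiation. Beta-arrestin recruitment was read as enzyme-fragment luminescence after 1 h at ambient temperature. Full response was set by 57 uM dopamine.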
D2 antagonist = antagonists of human D2 dopamine receptor; P14416; HEK293 TREx D2 cells, calcium flux, dopamine EC80; inhibition, % at 10 µM; 340,000 compounds, 2% hits; AID 485344; in the data active = inhibition above about 30%; inactive = below that, where a call was filed; also: 0% is about no effect
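Compounds are added to dye-loaded, induced HEK293 T-REx cells coupled to calcium release via D2; after a 3 min kinetic read an EC80 dopamine stimulus is given and fluorescence is recorded for 3 more min.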
D2 PAM-2 = positive allosteric modulators of human D2 dopamine receptor; P14416; HEK293 T-REx D2, calcium flux, EC20 dopamine potentiation; potentiation, % at 10 µM; 340,000 compounds, 0.34% hits; AID 485347;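 active = potentiation over 3 SD above the plate norm, cut at about 30% in these data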; also: 0% is about no effect
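Tetracycline-induced Hek293 Trex D2 cells, force-coupled to calcium, loaded with no-wash calcium dye. Compound added with 180 s kinetic read for agonism, then EC20 dopamine and a further 180 s read for potentiation.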
D2 ag-2 = D2 dopamine receptor (human) agonism; activation, % at 2 µM; P14416; 340,000 compounds, 0.53% hits; HEK293 T-REx D2 cells, calcium flux agonist mode; AID 485358;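 active = activation over 3 SD above normal in the single-dose calcium agonist read, cut at about 30% in these data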; also: 0% is about no effect
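Calcium-flux readout, 1 cycle/sec over 180 s following compound pin transfer, in inducible HEK293 Trex D2 cells (force-coupled); dopamine controls included. Positive calcium responses during this window marked compounds as potential agonists.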
B2AR arrestin = agonists driving beta-arrestin recruitment to human beta2-adrenergic receptor; P07550; beta-arrestin recruitment to beta2AR, cell-based reporter; Potency, µM (titrated, usually from 46.1 µM), for the others: at the top dose activation, actives largely listed as activators; 330,000 compounds, 0.02% hits; AID 492947; active = well fitted activation curve with a large enough effect;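 also: potency is read from the fitted curve at half-maximal effect; 0% = DMSO controls and full agonism = EC100 isoproterenol or metaproterenol; nearly all actives have a fitted effect of over 65% in size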
Target sequence (P07550 whole entry, looked up): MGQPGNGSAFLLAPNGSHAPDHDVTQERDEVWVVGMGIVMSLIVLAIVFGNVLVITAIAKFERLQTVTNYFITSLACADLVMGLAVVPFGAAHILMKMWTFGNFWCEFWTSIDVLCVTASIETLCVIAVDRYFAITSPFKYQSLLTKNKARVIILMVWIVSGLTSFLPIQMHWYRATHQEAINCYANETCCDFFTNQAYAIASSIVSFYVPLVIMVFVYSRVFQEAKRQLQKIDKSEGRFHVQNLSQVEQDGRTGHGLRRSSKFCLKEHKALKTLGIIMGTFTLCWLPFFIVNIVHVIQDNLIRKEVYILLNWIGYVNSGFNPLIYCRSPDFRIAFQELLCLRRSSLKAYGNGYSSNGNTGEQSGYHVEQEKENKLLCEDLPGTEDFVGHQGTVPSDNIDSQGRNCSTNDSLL
Numbers without * were called inactive; · = no result shown. Sampled rows, rich in hits. Any-hit rate of the full collection: about 2.4%.

SMILES	D2 ag-1	D2 PAM-1	D2 antagonist	D2 PAM-2	D2 ag-2	B2AR arrestin
CC1(C)CC(NCCC(c2ccccc2)c2ccco2)CCO1 (stereo not drawn)	-5	-5	-3	4	0	0%
O=C(NCC1CCCO1)c1cccc(S(=O)(=O)N2CCCCC2)c1 (stereo not drawn)	-1	8	31*	4	0	0%
Cc1ccc(CNc2nc3ccccc3n3nnnc23)cc1	-1	52*	-11	-4	1	0%
Cc1ccc(S(=O)(=O)N(C)/N=C/c2ccc(C(=O)O)cc2)cc1	-4	2	30*	-3	0	0%
c1cc2c3c(cccc3c1)NC1(CCC3(CC1)Nc1cccc4cccc(c14)N3)N2	0	71*	-8	-4	4	4%
COC(=O)c1ccc2c(c1)N(Cc1ccccc1)C(=O)c1ccccc1S2(=O)=O	·	·	·	-1	-1	·
CCc1cc(C(=O)NC2CCCc3c2cnn3-c2ccc(F)cc2F)no1 (stereo not drawn)	-2	-9	·	·	·	·
O=C1C2C3C=CC(C4CC34)C2C(=O)N1/N=C/c1cccs1 (stereo not drawn)	9	61*	4	8	0	7%
OCC1(CCOc2ccccc2)CCN(CC2=Cc3cc(Cl)ccc3OC2)CC1	0	-12	-49	-18	2	0%
NC(=NCc1ccccc1)c1cccc([N+](=O)[O-])c1	4	-6	-11	1	-1	-1%
Cc1ccc(CNC(=O)CCc2nc3cccnc3n2Cc2ccccc2)cc1	·	·	·	25	-1	·
CC(=O)Nc1ccc(NC(=O)c2cc(-c3cc(C)cc(C)c3O)n[nH]2)cc1	-2	-8	-13	5	0	-1%
COc1ccccc1N1CCN(C(=O)C2CCN(C(=O)c3ccccc3Cl)CC2)CC1	-1	10	4	0	1	0%
COc1ccc(Cl)cc1NC(=O)C1CCN(C(=O)C2CC(=O)N(c3ccc(C)cc3)C2)CC1 (stereo not drawn)	-3	-2	37*	-10	1	0%
O=c1c(Cc2ccc(F)cc2)c(O)ccn1Cc1ccc(Cl)cc1Cl	-2	-1	44*	9	3	-1%
COc1c(C)cc(Br)cc1C(=O)Nc1ccc(Cc2ccncc2)cc1	5	-12	-12	2	-1	0%
CCN(C(=O)Cc1cccs1)c1nnc(-c2cc(OC)c(OC)c(OC)c2)s1	-1	-9	5	20	1	0%
O=S(=O)(c1ccccc1)c1nc(-c2ccccc2)oc1N1CCCC1	-1	-7	1	-8	1	1%
CSc1nnc(CCNS(=O)(=O)c2ccccc2Br)n1C	-2	-2	34*	-3	1	0%
Clc1cccc(-c2nn3c(Cn4cnc5ccccc54)nnc3s2)c1	-3	-5	34*	13	3	0%
CC(=O)NS(=O)(=O)c1ccc(NC(=O)c2cc(-c3cccs3)nc3ccccc23)cc1	1	-1	17	-17	37*	-1%
Cc1cnc(C(=O)OCC(=O)NCc2ccccc2)cn1	0	-3	-2	8	0	0%
COc1cccc(-c2nc(CS(=O)(=O)CC(=O)N3CCN(c4ccccn4)CC3)c(C)o2)c1	4	-3	-9	9	0	0%
CN(CC(=O)Nc1ccc(OC(F)(F)F)cc1)C(=O)/C=C/c1cc2c(cc1[N+](=O)[O-])OCO2	-3	-5	80*	-22	0	0%
CCNC(=S)NC1CC2CCC(C1)N2Cc1ccccc1 (stereo not drawn)	2	-27	57*	-21	1	-1%
COc1ccc(CNC(=O)CN(C(=O)c2snc(C(N)=O)c2N)c2ccc(OC)c(OC)c2)cc1	3	2	31*	-5	0	0%
O=C(c1ccc([N+](=O)[O-])cc1)N1CCN(C(=O)c2cccs2)CC1	0	-8	·	-5	·	4%
O=C(CCC(=O)N1CCOc2ccc(Cl)cc21)NCCCN1CCN(c2ccccc2F)CC1	1	-11	86*	-15	36*	0%
CC1=C(CCN2CCN(C3CCCC3)C(CCO)C2)C(C)(C)CCC1 (stereo not drawn)	-1	-14	-20	-29	-1	0%

Assay outcomes: PubChem, National Center for Advancing Translational Sciences (NCATS)
